# Screening data deposited in PubChem by Broad Institute.
# Sampled rows, rich in hits. Any-hit rate of the full collection: about 2.4%.
# GSIS activator – GLuc luminescence reporter in INS-1E cells, primary screen for activators of glucose-dependent secretion of insulin. activation, % at 16.6 µM. hit rate 0.61% among 370,000. INS-1E GLuc reporter insulin secretion, 2-3 h;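 active means lowest replicate activation of at least 40%, so every replicate reaches that level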
# MITF act – activators of MITF-driven TRPM1 promoter reporter, primary screen, cell-based, SK-MEL-5, luciferase, single point | activation, % at 12.5 µM | hit rate 0.75% among 300,000 | SK-MEL-5 TRPM1-promoter luciferase, 24 h; % of positive control, neutral wells = 0;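 active means mean activation of at least 80% with every replicate also reaching 80%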
# miR-122 sensor – miR-122 Renilla sensor signal increase in Huh7, primary screen, miR-122 inhibitor project, cell-based, single point, plate reader | Huh7 miR-122 Renilla luciferase sensor, 48 h; neutral wells = 0, positive control = 100 | activation (reporter increase), % at 12.5 µM | hit rate 0.3% among 340,000 | AID 602342, 2012;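 active means mean replicate activation score at least 90 and every replicate individually at or above 90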;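 further: higher luciferase means less miR-122 activity so hits act as miR-122 inhibitors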
# NSD2 HMT inh – NSD2 histone methyltransferase inhibitors, primary screen, biochemical, AlphaScreen, single concentration, set 2; hit rate 0.54% among 310,000; inhibition, % at 12.5 µM; NSD2 peptide methylation, 120 min
# Target sequence (O96028 whole entry, looked up): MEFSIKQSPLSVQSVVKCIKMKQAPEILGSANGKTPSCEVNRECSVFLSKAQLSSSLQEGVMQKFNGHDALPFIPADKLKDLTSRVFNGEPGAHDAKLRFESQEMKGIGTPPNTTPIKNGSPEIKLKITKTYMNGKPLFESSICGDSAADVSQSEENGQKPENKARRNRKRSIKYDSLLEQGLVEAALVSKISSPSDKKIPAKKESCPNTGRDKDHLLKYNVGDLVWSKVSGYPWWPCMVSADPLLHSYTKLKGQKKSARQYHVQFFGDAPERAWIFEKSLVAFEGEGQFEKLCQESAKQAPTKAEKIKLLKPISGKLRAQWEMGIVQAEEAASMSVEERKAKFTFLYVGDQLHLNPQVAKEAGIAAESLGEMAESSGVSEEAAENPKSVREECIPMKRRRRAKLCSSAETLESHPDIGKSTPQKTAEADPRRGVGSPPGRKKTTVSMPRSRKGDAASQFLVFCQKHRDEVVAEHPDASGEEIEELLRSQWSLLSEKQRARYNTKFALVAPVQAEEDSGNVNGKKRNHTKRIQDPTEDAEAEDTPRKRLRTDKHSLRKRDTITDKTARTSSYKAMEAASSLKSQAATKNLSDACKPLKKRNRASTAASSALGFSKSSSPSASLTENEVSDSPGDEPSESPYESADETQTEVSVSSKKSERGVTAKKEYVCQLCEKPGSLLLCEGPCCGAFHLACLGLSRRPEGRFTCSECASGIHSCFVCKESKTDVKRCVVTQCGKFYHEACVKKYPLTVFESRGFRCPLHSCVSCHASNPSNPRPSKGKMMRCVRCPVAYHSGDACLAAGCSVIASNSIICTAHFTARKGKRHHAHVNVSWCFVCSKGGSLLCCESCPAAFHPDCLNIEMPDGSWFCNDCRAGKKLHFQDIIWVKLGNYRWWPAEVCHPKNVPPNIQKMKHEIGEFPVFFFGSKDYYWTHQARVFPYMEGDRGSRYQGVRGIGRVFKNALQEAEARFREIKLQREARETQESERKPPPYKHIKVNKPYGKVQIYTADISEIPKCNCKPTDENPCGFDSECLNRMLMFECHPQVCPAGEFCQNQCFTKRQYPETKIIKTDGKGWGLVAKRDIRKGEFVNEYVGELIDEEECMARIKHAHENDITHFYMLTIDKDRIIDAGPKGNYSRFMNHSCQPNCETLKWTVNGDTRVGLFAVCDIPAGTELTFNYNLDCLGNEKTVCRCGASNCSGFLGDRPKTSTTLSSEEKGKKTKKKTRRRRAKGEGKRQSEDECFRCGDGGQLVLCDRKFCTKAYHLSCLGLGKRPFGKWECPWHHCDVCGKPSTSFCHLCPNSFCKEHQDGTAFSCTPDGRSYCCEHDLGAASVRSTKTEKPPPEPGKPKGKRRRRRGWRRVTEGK
# Dyrk1A ADPGlo – rat Dyrk1A kinase inhibitors, primary screen, biochemical, single point, plate reader; Dual specificity tyrosine-phosphorylation-regulated kinase 1A (Rattus norvegicus), Q63470; ADP-Glo luminescence, NFATc1 peptide; inhibition, % at 12.5 µM; hit rate 0.43% among 310,000; AID 504441, 2011
# Wnt bcat act – Wnt/beta-catenin pathway activators, primary screen, cell-based, plate reader, single point; activation, % at 9.35 µM; hit rate 1.2% among 300,000; Wnt/beta-catenin reporter cell assay, activator; in the data active means activation above about 30%, passing the limit was not always enough
# Numbers stand for hits; – = inactive; ? = inconclusive; · = no result shown. Unless noted, no stated cut-off is given here; in the data, active means inhibition above about 50%; inactive means the rest.
SMILES,GSIS activator,MITF act,miR-122 sensor,NSD2 HMT inh,Dyrk1A ADPGlo,Wnt bcat act
Cc1ccc(NC(=O)CN(C)C(=O)COc2cccc3cccnc23)cc1,40,–,·,–,–,·
COC(=O)c1ccc(Nc2nc(N3CCOCC3)nc(N3CCOCC3)n2)cc1,–,93,–,–,–,–
CSc1ccccc1OCc1cc(C(=O)N[C@H]2CCCCNC2=O)no1,–,96.2,·,–,–,–
CC1CCCCN1CCNC(=O)c1cc2c(=O)n(C)c3ccccc3c2n1C (stereo not drawn),–,·,–,·,50,–
CCCCc1c(-c2cccc(OC)c2)ncn1CCc1ccccc1OC,80.0,·,·,·,·,–
CCCN(Cc1nnc(-c2ccccc2Cl)o1)C(=O)c1cc2ccccc2o1,62.7,–,·,–,–,–
CCOc1ccc(C2C(C(=O)c3ccco3)=C(O)C(=O)N2Cc2cccnc2)cc1 (stereo not drawn),·,·,–,–,–,35.4
Cc1ccc(C(=O)N=c2sccn2C)cc1C,–,–,–,–,–,?
CC(=O)Nc1ccc2c(c1)C(=Nc1cccc(C)c1)c1ccccc1-2,–,–,–,·,–,34
Cc1ccc(-n2nnc(-c3cccnc3Cl)n2)cc1,·,–,–,·,–,31.5
OC(c1ccccc1)(c1ccccc1)C1CCN(CCCOc2ccc(C(F)(F)F)cc2)CC1,654,·,·,·,·,–
C[C@@H]1CN([C@@H](C)CO)C(=O)c2cc(NC(=O)CCN3CCOCC3)ccc2O[C@@H]1CN(C)Cc1ccncc1,–,·,–,·,·,·
CN1CCN(C(=O)C[C@@H]2C[C@H]3c4cc(NC(=O)CC5CC5)ccc4O[C@H]3[C@H](CO)O2)CC1,–,·,–,·,·,·
Cc1c(OCC(=O)NCc2ccccn2)ccc2c3c(c(=O)oc12)CCCC3,41,–,–,–,–,–
Cc1ccc(NC(=O)C2CCCN(c3ncccn3)C2)cc1F (stereo not drawn),–,134.1,–,–,–,·
O=C(C1CCCC1)N1CC(=O)N2[C@@H](CO)[C@@H](c3ccc(C#CC4CCCC4)cc3)[C@@H]2C1,–,·,·,·,·,·
O=S(=O)(c1ccccc1)N1CC2(C1)[C@H](c1ccccc1)[C@@H](CO)N2CC1CCOCC1,–,·,·,·,·,·
CO[C@H]1CN(C)C(=O)c2ccc(NS(C)(=O)=O)cc2OC[C@H](C)NC[C@@H]1C,–,·,·,·,·,·
CN(C)CCCNc1cc(C(C)(C)C)nc2c(-c3ccc(Cl)cc3)cnn12,411.2,·,–,–,–,–
c1ccc2c(Nc3nc4c(s3)CCCC4)cccc2c1,·,·,–,–,–,35
Cc1ccc2oc(C(=O)N3CCCCCC3)c(C)c2c1,–,124,–,–,–,–
CC(=O)NCc1ccc(C(=O)COC(=O)c2ccc(C#N)cc2)o1,·,·,·,–,·,·
C/C(=N/OCc1ccc(Br)cc1)c1ccccn1,–,117.0,–,–,–,–
Clc1ccccc1Nc1nc2ccccc2o1,–,–,·,–,·,60
COc1ccc2c3c([nH]c2c1)[C@@H](CO)N(C(=O)c1ccncc1)CC31CN(C(=O)C2CCC2)C1,–,·,·,·,·,·
SMILES,GSIS activator,MITF act,miR-122 sensor,NSD2 HMT inh,Dyrk1A ADPGlo,Wnt bcat act
COc1ccc(S(=O)(=O)N2C[C@@H](O)COC[C@H]3O[C@H](CC(=O)NCCN4CCCCC4)CC[C@@H]32)cc1,–,·,–,·,·,·
CCNC(=O)C[C@@H]1C=C[C@H](NC(=O)NC2CCCCC2)[C@H](CO)O1,–,·,·,·,·,·
O=[N+]([O-])c1ccc(C=CC=Cc2ccccc2)cc1,–,·,–,–,·,–
CC1=Nc2ccccc2N=C(N)C1c1ccccc1 (stereo not drawn),–,–,–,–,–,51.7
Cc1ccc(/C=C/C(=O)c2nc3ccccc3[nH]2)cc1,·,–,–,–,–,36.7
CCCC(=O)N1CCC2(CC1)CN(S(C)(=O)=O)[C@@H](CO)c1c2c2ccc(OC)cc2n1C,–,·,·,·,·,·
O=C1CNC[C@H]2[C@H](c3ccc(C4=CCCC4)cc3)[C@H](CO)N12,–,·,·,·,·,·
O=S(=O)(c1ccc(NC(=S)NN=Cc2ccccc2O)cc1)N1CCCCC1,–,·,–,–,–,66.8
CSc1ccccc1OCc1cc(C(=O)N(C)Cc2ccncn2)no1,·,116.7,–,–,–,–
CN(Cc1ccccc1)S(=O)(=O)c1ccc(Cl)c(C(=O)OCC(N)=O)c1,–,–,–,–,–,–
O=C(c1ccccc1OC(F)F)N1CCN(S(=O)(=O)/C=C/c2ccccc2)CC1,·,·,·,–,·,·
O=C(/C=C/c1cccc(F)c1)Nc1nccs1,–,–,–,–,–,–
N#C[C@@H]1[C@@H](c2ccccc2C2=CCCC2)[C@@H](CO)N1C(=O)NC1CCCC1,–,·,·,·,·,·
CCCNC(=O)C[C@@H]1C[C@H]2c3cc(NC(=O)Nc4ccccc4F)ccc3O[C@H]2[C@@H](CO)O1,–,·,–,·,·,·
CCc1ccc(NC(=O)c2cc(C(C)C)on2)cc1,–,–,–,–,–,·
Brc1ccc(-c2csc(N/N=C/c3ccco3)n2)cc1,–,–,–,–,–,38.3
CCOC(=O)C1CCCN(CCC(=O)Nc2ccc(C)c(C)c2)C1 (stereo not drawn),–,–,–,–,–,–
O=C(C[n+]1ccc(C(=O)N/N=C/c2ccc(OCc3ccccc3)cc2)cc1)c1ccccc1,–,134,–,·,–,–
O=C(COC(=O)c1ccccc1NC(=O)c1ccccc1)c1cccc([N+](=O)[O-])c1,69,–,–,–,–,·
CCOc1ccc(CCNC(=O)COC(=O)c2cccs2)cc1OCC,–,–,–,–,–,–
COc1cc2c(cc1OC)-c1cc(NCc3ccccn3)nc(=O)n1CC2,62.6,·,–,–,–,–
O=c1c2ccccc2sn1-c1ccc(Cl)cc1,–,·,–,·,·,–
C[C@H]1CCn2cc(nn2)COCCNC1=O,–,·,·,·,·,·
CN(C)CC(=O)Nc1ccc2c(c1)[C@H]1C[C@H](CC(=O)NCCN3CCCCC3)O[C@H](CO)[C@H]1O2,–,·,–,·,·,·
Cc1cc(C)n(C(N)=NC(=O)c2ccccc2)n1,·,·,·,–,·,43.4
COc1ccccc1-c1cn(CC[C@H]2CC[C@H](NS(=O)(=O)c3ccccc3C)[C@@H](CO)O2)nn1,–,·,·,·,·,·
Clc1ncccc1-c1nnn(-c2ccccc2Br)n1,–,–,–,·,–,–
CCCNC(=O)N(C)C[C@H]1Oc2ncc(C3=CCCC3)cc2C(=O)N([C@H](C)CO)C[C@H]1C,–,·,–,·,·,·
O=C(O)C[C@H]1CC[C@@H](NC(=O)CCN2CCCCC2)[C@H](CO)O1,–,·,·,·,·,·
O=C(CN1CCCC1)N1c2ccccc2Sc2ccc(C(F)(F)F)cc21,·,–,–,–,–,·
